PAFAH1B2 FP inh: PAFAH1B2 enzyme inhibitors, primary screen, biochemical, fluorescence polarization, human; AID 492953, 2010; recombinant PAFAH1B2, FP-rhodamine activity probe; hit rate 1.2% among 340,000; inhibition, % at 3.39 µM; Platelet-activating factor acetylhydrolase IB subunit alpha2 (Homo sapiens), P68402;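 active means inhibition above the mean of all tested compounds plus 3 SD, cut at about 24% in these data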;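 further: 0% = enzyme with DMSO and 100% = wells lacking PAFAH1B2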
Fam108B counter: mouse Fam108B serine hydrolase inhibitors, primary screen, counter-screen for RBBP9 inhibitor project, biochemical, fluorescence polarization; AID 1947, 2009; recombinant Fam108B, FP-Rh probe fluorescence polarization; inhibition, % at 9.51 µM; hit rate 0.33% among 300,000;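 active means inhibition above the screen mean inhibition plus 3 SD, computed separately per campaign, cut at about 18% in these data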;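 further: inhibitors lower polarization as less probe binds the enzyme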
PAFAH1B3 FP inh: PAFAH1B3 enzyme inhibitors, primary screen, biochemical, fluorescence polarization, human | hit rate 0.28% among 340,000 | recombinant PAFAH1B3, FP-rhodamine probe | inhibition, % at 3.39 µM | AID 492972, 2010;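 active means inhibition above the screen-wide average of all tested compounds plus 3 SD, cut at about 25% in these data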;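 further: 0% = enzyme with DMSO only and 100% = wells lacking PAFAH1B3 protein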
Target sequence (Q15102 whole entry, looked up): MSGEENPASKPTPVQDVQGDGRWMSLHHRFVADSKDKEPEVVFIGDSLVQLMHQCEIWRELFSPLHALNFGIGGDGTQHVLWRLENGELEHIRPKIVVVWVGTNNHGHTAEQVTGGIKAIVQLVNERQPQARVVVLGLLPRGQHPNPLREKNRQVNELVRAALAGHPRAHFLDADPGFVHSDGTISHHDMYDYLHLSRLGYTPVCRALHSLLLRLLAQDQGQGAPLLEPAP
PAFAH2 FP inh: PAFAH2 enzyme inhibitors, primary screen, biochemical, fluorescence polarization, human; Platelet-activating factor acetylhydrolase 2, cytoplasmic (Homo sapiens), Q99487; inhibition, % at 3.39 µM; hit rate 0.99% among 340,000; recombinant PAFAH2, FP-rhodamine activity probe;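 active means inhibition above the mean over all tested compounds plus 3 SD, cut at about 30% in these data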;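 further: inhibitors block probe labeling of enzyme so polarization drops; 0% = enzyme with DMSO and 100% = wells lacking PAFAH2 protein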
PME-1 primary: PME-1 inhibitors via competitive probe labeling, primary screen, biochemical, fluorescence polarization, FP-Rh probe, HTS | Protein phosphatase methylesterase 1 (Homo sapiens), Q9Y570 | recombinant PME-1 | inhibition, % at 5.9 µM | hit rate 0.53% among 320,000 | AID 2130, 2009;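 active means inhibition above the campaign mean of all compounds plus 3 SD, cut at about 26% in these data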;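 further: competitive labeling of PME-1 active site by serine hydrolase directed probe; 0% = PME-1 with DMSO and 100% = wells lacking PME-1 enzyme; inhibitors block probe labeling so polarization falls and inhibition rises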
pPAFAH FP inh: pPAFAH enzyme inhibitors, primary screen, biochemical, fluorescence polarization, human; Platelet-activating factor acetylhydrolase (Homo sapiens), Q13093; recombinant pPAFAH, FP-rhodamine probe fluorescence polarization; inhibition, % at 3.39 µM; hit rate 1.5% among 330,000;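 active means inhibition above the mean inhibition across the screen plus 3 SD, cut at about 25% in these data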;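 further: inhibitors block binding of the rhodamine activity-based probe so polarization drops; 0% = enzyme with DMSO and 100% = wells lacking pPAFAH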
Target sequence (Q13093 whole entry, looked up): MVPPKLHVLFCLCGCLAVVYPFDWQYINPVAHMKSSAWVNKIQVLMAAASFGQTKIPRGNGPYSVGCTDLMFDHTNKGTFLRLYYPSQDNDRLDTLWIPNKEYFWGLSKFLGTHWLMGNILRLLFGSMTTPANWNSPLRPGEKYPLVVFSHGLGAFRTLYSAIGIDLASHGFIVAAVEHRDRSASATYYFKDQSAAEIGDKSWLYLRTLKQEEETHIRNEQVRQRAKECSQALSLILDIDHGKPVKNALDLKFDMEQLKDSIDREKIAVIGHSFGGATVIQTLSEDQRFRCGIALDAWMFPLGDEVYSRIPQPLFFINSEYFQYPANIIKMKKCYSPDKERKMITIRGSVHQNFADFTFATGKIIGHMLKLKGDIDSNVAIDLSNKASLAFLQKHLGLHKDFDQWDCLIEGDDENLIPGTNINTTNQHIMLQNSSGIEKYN
pPAFAH confirm: pPAFAH (PLA2G7) enzyme inhibitors, confirmation, biochemical, fluorescence polarization, human; shares compounds with pPAFAH FP inh; recombinant pPAFAH, FP-Rh probe fluorescence polarization; inhibition, % at 3.39 µM; hit rate 72% among 2,300; AID 463230, 2010;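 active means mean inhibition of the triplicate above the hit cutoff set for the earlier primary screen, cut at about 25% in these data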;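 further: 0% = enzyme with DMSO and 100% = wells lacking pPAFAH enzyme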
Starred values were filed as active, the others as inactive; x = not tested or not shown; ! = not confirmed by another sample. A selection: hits, their analogues and other compounds. The true share with any hit is near 2.9%.

SMILES | PAFAH1B2 FP inh | Fam108B counter | PAFAH1B3 FP inh | PAFAH2 FP inh | PME-1 primary | pPAFAH FP inh | pPAFAH confirm
CN(CC(=O)Nc1ccc(N2CCOCC2)cc1)CC(=O)Nc1ccc(N2CCOCC2)cc1 | 4.0 | 1.6 | 0.3 | 4.2 | -5.7 | 41.7* | 35.0*
CCCNC(=O)c1ccc(N2CC3CC(C2)c2cccc(=O)n2C3)c(NC(=O)Nc2ccc(CC)cc2)c1 (stereo not given) | -1.7 | 0.2 | 4.0 | 19.3 | -4.0 | 87.9* | 92.0*
CCCOc1cc(N(CC)CC)ccc1/C=C(/C#N)c1nc2ccc(C)cc2[nH]1 | -4.5 | 4.4 | 2.8 | -3.7 | 14.6 | 19.1 | x
O=C(Nc1ccc(S(=O)(=O)N2CCCCC2)cc1)c1ccncc1 | -0.3 | 1.6 | 2.6 | -6.4 | 2.6 | 0.4 | x
Cn1cccc1/C=N/N1CCN(Cc2cccc3ccccc23)CC1 | -0.7 | -0.3 | -1.8 | 12.6 | -1.7 | 46.0* | 2.6
COc1cc(/C=N\NC(=O)c2ccc(C)nc2)ccc1OC(=O)c1ccc2c(c1)OCO2 | -86.5 | -133.1 | -157.5 | -128.4 | -150.1 | -10.9 | x
Cc1ccc(NS(=O)(=O)c2cccc(C(=O)N/N=C/c3c(C)nn(-c4ccccc4)c3N3CCCC3)c2)c(C)c1 | -7.7 | 11.7 | 7.8 | -1.0 | 10.9 | 57.7* | 34.5*
O=C1CC(c2ccc(O)cc2)Oc2cc(O)cc(O)c21 (stereo not given) | 2.0 | 2.6 | 6.1 | -5.7 | -7.2 | 4.1 | x
N#CC(C#N)=C1C=C2C=C(N3CCCCC3)CCC2CC1 (stereo not given) | x | 12.9 | x | x | 10.5 | 12.8 | x
CC1=Nc2nc(N3CCCCCC3)c(C#N)c3c4c(nc(c23)N1)N(c1ccc2ccccc2c1)C(=O)C4 | 7.1 | 6.3 | 4.4 | 23.2 | 22.7 | 59.1* | 21.7
O=C(N/N=C/c1cccc(F)c1)c1cc(-c2ccco2)nc2ccccc12 | 2.5 | 7.9 | 8.6 | 8.4 | 0.6 | 39.3* | 21.1
C[C@H](CO)N1C[C@H](C)[C@@H](CN(C)S(C)(=O)=O)Oc2c(NC(=O)Nc3ccc(C(F)(F)F)cc3)cccc2C1=O | 2.6 | x | 2.6 | 6.4 | x | 8.7 | x
CC(=O)C[C@@H](O)CC(=O)[C@H]1OC(=O)CCCCCc2ccccc21 | 6.6 | x | 13.4 | 0.4 | x | 4.9 | x
CCc1ccccc1NC(=S)N(CCN(C)C)C(C)c1ccco1 (stereo not given) | 6.3 | -0.3 | -0.1 | 14.7 | -4.7 | -1.2 | x
CN(CC(=O)Nc1ccccc1Cl)C(=O)COC(=O)/C=C/c1cccs1 | 0.6 | x | 6.7 | 2.9 | -4.0 | 3.0 | x
CCOC(=O)c1c(C)n(-c2ccc(C)cc2)c2ccc(OCC(O)CNCC3CCCO3)cc12 (stereo not given) | 5.2 | -3.4 | 5.0 | -1.4 | 3.4 | 71.4* | 69.5*
O=C(COC(=O)/C=C/c1ccc(OC(F)F)cc1)Nc1ccc(N2CCOCC2)cc1 | 2.9 | 3.9 | 4.5 | 2.4 | 0.6 | 7.9 | x
O=C(NNC(=O)C12CC3CC(CC(C3)C1)C2)c1ccccc1F | 9.2 | 2.3 | 8.9 | 13.6 | 4.7 | 2.9 | x
CCOC(=O)Cc1cc(=O)n2[nH]c(-c3ccccc3)c(-c3ccccc3)c2n1 | -4.8 | -0.9 | -18.0 | -3.6 | -0.4 | 42.9* | 19.1
CSCCC(NC(=O)c1ccccc1)C(=O)N(C)CC(=O)Nc1ccc(N2CCOCC2)cc1 (stereo not given) | 2.6 | 0.1 | 4.5 | 9.4 | 4.1 | 35.9* | 31.6*
Cc1cccc(N2CCN(C(=O)c3ccc(CS(=O)Cc4cccc(Cl)c4)o3)CC2)c1C (stereo not given) | 1.5 | 2.2 | 8.3 | 6.6 | 0.3 | 43.0* | 19.1
CSc1cccc(CN2CCC(Oc3cccc(C(=O)N4CCCC4)c3)CC2)c1 | -3.4 | 0.0 | 10.3 | -1.1 | 2.5 | -2.7 | x
COCCCNC(=O)c1cccc(S(=O)(=O)N2CC3(C)CC2CC(C)(C)C3)c1 (stereo not given) | 13.6 | -1.7 | 3.9 | -5.1 | 2.0 | 2.4 | x
Cc1nc2ccccc2c(=O)n1/N=C/c1ccc(O)c(O)c1O | 7.0 | 9.0 | 27.1* | 45.5* | -8.3 | 86.8* | 46.7*
Nc1ccc2nc(-c3ccccc3)[nH]c2c1 | 5.8 | 2.5 | 6.4 | 9.9 | 11.1 | 3.9 | x
SMILES | PAFAH1B2 FP inh | Fam108B counter | PAFAH1B3 FP inh | PAFAH2 FP inh | PME-1 primary | pPAFAH FP inh | pPAFAH confirm
Cc1ccc(C2C(/C=C3/SC(=S)NC3=O)=C(c3cccs3)Oc3ccccc32)cc1 (stereo not given) | 5.1 | 9.1 | 8.0 | 21.0 | 9.7 | 38.5* | 47.5*
CC(=O)Nc1ccc(NC(=O)Cn2c(=O)n(-c3ccc(F)cc3)c(=O)c3oc4ccccc4c32)cc1 | 0.6 | -3.3 | 0.6 | 4.9 | -0.2 | -6.9 | x
N#CC1=C(N)C2=C(N3CCCCC3)CCCC2C1(C#N)C#N (stereo not given) | 25.9* | 2.2 | 46.1* | 39.6* | -2.2 | 38.0* | 4.8
COC(=O)C1CCN(C(=O)c2cc(-c3ccco3)nc3ccccc23)CC1 | 4.0 | x | 11.5 | 20.0 | x | 45.1* | 21.2
O=c1cc(-c2ccc(O)c(O)c2)oc2c1ccc1ccccc12 | 14.2 | x | 33.6* | 48.0* | 21.2 | 77.9* | 81.7*
COc1ccccc1NC(=O)Nc1ccc(C(=O)N2CCCCC2)cc1 | 8.1 | -0.1 | 2.8 | -6.4 | -2.8 | 3.2 | x
CC(C)NC[C@H](O)c1ccc(O)c(O)c1 | -2.6 | -4.7 | 7.6 | 6.4 | 0.2 | 7.1 | x
CN(C)C(CNC(=O)c1cc(-c2ccco2)nc2ccccc12)c1ccccc1 (stereo not given) | 4.3 | x | 7.6 | 5.7 | x | 61.1* | 23.3
O=C(COC(=O)c1cc2c(s1)CCC2)Nc1ccc(F)cc1 | -0.9 | 0.9 | 10.3 | 86.8* | 0.5 | 43.6* | 38.0*
CCN(CC)CCn1nc2c3c(cccc3c1=O)-c1ccccc1-2 | -0.2 | 1.0 | 2.2 | 4.6 | 6.5 | 4.4 | x
COc1ccc(N2CCN(C(=O)c3ccc(CS(=O)Cc4ccc(Cl)cc4)o3)CC2)cc1 (stereo not given) | 3.1 | -2.3 | -0.9 | 1.2 | -1.9 | 36.1* | 28.5*
CC(/C=N/NC(=O)Cc1cc(=O)[nH][nH]1)=C\c1ccccc1 | 8.9 | -0.2 | 0.9 | -3.9 | 2.6 | 53.8* | 2.5
O=C(C1CC1)N1CCc2cc(Br)c(S(=O)(=O)N3CCCCCC3)cc21 | -1.1 | x | 5.7 | 7.8 | x | x | x
CCCCn1c(SCC(=O)c2ccc(O)c(O)c2)nc2ccsc2c1=O | 15.4 | 7.4 | 1.8 | 27.7 | 14.8 | 42.2* | 87.6*
COC(=O)CCC(=O)OC1(C)C(=O)C2=COC(c3ccc(OC)cc3)=CC2=C(Br)C1=O (stereo not given) | x | 1.8 | x | x | -0.2 | 35.2* | 20.7
CN1CCN(CC(=O)N2CCn3c4c(c5cc(C6CCCCC6)ccc53)CCCC42)CC1 (stereo not given) | 5.4 | 1.1 | 9.4 | -1.7 | 1.6 | 36.3* | 53.5*
COc1cccc(NC(=O)Nc2cc(C(=O)NC(C)C)ccc2N2CC3CC(C2)c2cccc(=O)n2C3)c1 (stereo not given) | 3.9 | -4.5 | 3.0 | 20.9 | -1.0 | 73.7* | 75.5*

From PubChem
